A selection: hits, their analogues and other compounds. The true share with any hit is near 8.7%.
BAZ2B block: inhibitors of human BAZ2B bromodomain; Q9UIF8; AlphaScreen BAZ2B-H3K14Ac peptide displacement; Potency, µM (highest dose often 114 µM), for the others: top-dose activity change, negative = inhibition, actives largely listed as inhibitors; 4.4% of 360,000 active; AID 504333; further: on the % scale 0 is the no-effect control and ±100 the full control effect; nearly all actives have a fitted effect of over 60% in size
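Compounds, titrated to a top concentration of 110 uM, were incubated 30 min at room temperature with preformed BAZ2B/acetyl-K14 H3 peptide complex (50 nM each). Proximity signal was measured by AlphaScreen after 20 min with beads.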
G9a inh: inhibitors of human histone lysine methyltransferase G9a; 8.8% of 350,000 active; Q96KQ7; G9a H3K9 monomethylation, AlphaScreen, 2 h; AID 504332; Potency, µM (series often up to 102 µM), without a hit: top-dose activity, negative = inhibition, usual class: inhibitors; further: on the % scale 0 is the no-effect control and ±100 the full control effect; nearly all actives have a fitted effect of over 75% in size
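Chemiluminescent proximity detection of H3K9 monomethylation, read after 10 min bead incubation in the dark. Reaction: 20 nM G9a, 500 nM biotin-H3K9 peptide, 20 uM SAM cofactor, 2 h, room temperature, following 15 min enzyme-compound preincubation.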
Sfp inh: Sfp phosphopantetheinyl transferase inhibition; 3.5% of 310,000 active; Biochemical Sfp PPTase activity, qHTS; AID 1490; Potency, µM, inactives show largest response in the series, negative = inhibition, actives largely listed as inhibitors;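 further: the enzyme is Sfp with the accession as filed and its product quenches rhodamine fluorescence; 0% = enzyme reaction without inhibitor and -100% = no enzyme wells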
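Compounds were incubated with enzyme (final 15 nM) for 15 min at room temperature before substrate addition started the reaction. Fluorescence at 525 nm excitation, 598 nm emission was recorded immediately and after 30 minutes.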
HP1b binding inh: inhibitors of HP1-beta chromodomain binding to methylated histone tails | AlphaScreen HP1-beta / biotin-H3K9me3 peptide binding | Potency, µM (doses to about 114 µM), inactives show at the highest dose activity change, negative = inhibition, usual class: inhibitors | AID 540317 | 0.56% of 390,000 active | P83916; further: nearly all actives have a fitted effect of over 70% in size
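HP1-beta protein (50 nM final) preincubated 30 min at room temperature with biotinylated H3(1-18)K9me3 peptide (50 nM) in PBS pH 7.4, 0.01% Tween-20, then compound added for 30 min. AlphaScreen streptavidin donor/nickel chelate acceptor beads (10 ug/mL final), 30 min dark, luminescence read.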
JMJD2A Tudor inh: blocks the human JMJD2A Tudor domain. 4.4% of 390,000 active. O75164. AID 504339. AlphaScreen JMJD2A-Tudor / H3K4me3 peptide binding. Potency, µM (doses to about 114 µM), without a hit: top-dose activity change, negative = inhibition, hits mostly inhibitors; further: on the % scale 0 is the no-effect control and ±100 the full control effect; nearly all actives have a fitted effect of over 50% in size
12-LOX inh: blocks human arachidonate 12S-lipoxygenase; AID 1671190; P18054; Potency, µM (doses to about 108 µM), for the others: top-dose activity change, negative = inhibition, usual class: inhibitors; 1.1% of 580,000 active; purified 12hLO, xylenol orange hydroperoxide absorbance; further: on the % scale 0 is the no-effect control and ±100 the full control effect
Target sequence (P18054 whole entry, looked up): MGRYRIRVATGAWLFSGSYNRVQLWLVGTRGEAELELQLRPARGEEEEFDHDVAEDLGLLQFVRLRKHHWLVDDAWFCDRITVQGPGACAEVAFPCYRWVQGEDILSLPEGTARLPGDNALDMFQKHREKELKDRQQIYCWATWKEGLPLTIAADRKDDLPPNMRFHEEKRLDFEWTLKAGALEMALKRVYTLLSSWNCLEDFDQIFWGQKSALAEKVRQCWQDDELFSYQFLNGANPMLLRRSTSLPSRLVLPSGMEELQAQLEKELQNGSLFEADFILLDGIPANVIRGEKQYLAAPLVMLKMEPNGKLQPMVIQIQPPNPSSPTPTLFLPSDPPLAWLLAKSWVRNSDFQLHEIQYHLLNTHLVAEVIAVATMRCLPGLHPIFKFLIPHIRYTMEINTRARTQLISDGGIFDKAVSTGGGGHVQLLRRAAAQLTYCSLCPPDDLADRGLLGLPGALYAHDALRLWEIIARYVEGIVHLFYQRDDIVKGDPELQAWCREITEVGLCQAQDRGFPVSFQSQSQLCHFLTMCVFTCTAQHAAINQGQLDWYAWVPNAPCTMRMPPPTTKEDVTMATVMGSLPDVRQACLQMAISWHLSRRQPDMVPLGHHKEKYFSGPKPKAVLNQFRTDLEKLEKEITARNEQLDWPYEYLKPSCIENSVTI
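Purified human 12hLO (150 nM final) in 25 mM Hepes, 0.01% Triton X-100, pH 7.0 was preincubated 15 min at room temperature with compound. Then 40 uM arachidonic acid was added, 30 min. Hydroperoxide was read by Fe-XO absorbance ratio 573/405 nm.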
Active calls of the source: *; [ ] = dose if it differs, or a comment. The call rests on the fitted dose curve; in most records, active means well fitted curve in the direction sought with a large enough effect; inconclusive means small, poorly fitted or top-dose-only effect, or another doubt; inactive means no such curve, though single readings can be large; an effect the other way counts as inactive or inconclusive. Potency means the concentration at half of the fitted maximal effect.

Screening O=C(Oc1cccc2cccnc12)c1ccc(N2C(=O)C3C4CCC(C4)C3C2=O)cc1 (stereo unspecified) returned BAZ2B block 50.1µM*, G9a inh -6.0%, Sfp inh inconclusive, HP1b binding inh 16.5%, JMJD2A Tudor inh inconclusive and 12-LOX inh -17.4%.
`COc1ccc2c(c1)[nH]c1c(=O)n(/N=C/c3ccc(OC)c(CN4CCCC4)c3)cnc12` gave BAZ2B block -12.8%, G9a inh -0.4%[12.7 µM], Sfp inh 0.6%, HP1b binding inh 19.9%, JMJD2A Tudor inh 2.9%[11.4 µM] and 12-LOX inh inconclusive.
O=C1NCCOCCCN(S(=O)(=O)c2ccc3c(c2)CCC3)[C@H]2CCCC[C@@H]12 was read as 12-LOX inh 28.2%.
`c1ccc(C2=Nn3c(Cn4nnc5ccccc54)nnc3SC2)cc1` gave BAZ2B block -5.3%, G9a inh inconclusive, Sfp inh 24.1%, HP1b binding inh 27.4%, JMJD2A Tudor inh -6.6% and 12-LOX inh 8.6%.
`CN(C)/C=C/C(=O)c1ccc(Br)s1` gave BAZ2B block -22.9%, G9a inh 21.8%[12.7 µM], Sfp inh 7.3%, HP1b binding inh 17.7%, JMJD2A Tudor inh -16.2% and 12-LOX inh 39.8µM*.
Screening CC(C)c1nnc2ccc(NCc3ccc(F)cc3)nn12 returned 12-LOX inh 0.3%.
`CCOc1ccc(C2(c3ccccc3OC)CCCC2)cc1` gave 12-LOX inh -9.5%.
`CCOc1ccccc1OCc1nn2c(C)nnc2s1` gave 12-LOX inh 11.3%.
CCC(Sc1nncn1CCOC)C(=O)c1ccc(OC)cc1 (stereo unspecified) was read as 12-LOX inh -2.6%.
Cc1cc2cc(-c3c(C)noc3C)nc(-c3ccccc3)c2o1 was read as 12-LOX inh -13.7%[176 µM].
COC(=O)c1cc(NS(=O)(=O)c2ccc(N3CCC(C)CC3)c([N+](=O)[O-])c2)cc(C(=O)OC)c1 was read as BAZ2B block inconclusive, G9a inh inconclusive, Sfp inh 10.6%, HP1b binding inh 50.1µM*, JMJD2A Tudor inh 22.4µM* and 12-LOX inh -28.5%.
For CC(=C1C(=O)c2ccccc2C1=O)N1CCN(C/C=C/c2ccccc2)CC1 the results were BAZ2B block inconclusive, G9a inh inconclusive, Sfp inh 56.2µM*, HP1b binding inh -0.5%, JMJD2A Tudor inh -22.6% and 12-LOX inh -5.1%.
Screening CCN(CC)CCNc1nc(-c2ccc(OC)cc2)c(-c2ccc(OC)cc2)s1 returned BAZ2B block inconclusive, Sfp inh -17.0%, HP1b binding inh 3.6%, JMJD2A Tudor inh inconclusive and 12-LOX inh inconclusive.
For Cc1cc(O)c(NC(=O)c2ccc(Br)o2)cc1C the results were BAZ2B block 50.1µM*, G9a inh 26.1%[12.7 µM], Sfp inh -7.3%, HP1b binding inh 2.3%, JMJD2A Tudor inh -26.1% and 12-LOX inh -0.1%.
For CCn1c(N)cc(=O)[nH]c1=S the results were HP1b binding inh 49.3%, JMJD2A Tudor inh -9.7% and 12-LOX inh -11.7%.
CC(C)CCn1nnnc1C(c1ccc(F)cc1)N1CCN(C(=O)c2ccco2)CC1 (stereo unspecified) was read as BAZ2B block -35.5%, G9a inh 50.1µM*, Sfp inh -3.1%, HP1b binding inh 44.5%, JMJD2A Tudor inh -11.8% and 12-LOX inh -20.8%.
CCn1ncc(/C=N\NC(=O)c2ccc3c(c2)c(C)c(C)n3Cc2ccccc2)c1C was read as BAZ2B block inconclusive, G9a inh -12.5%[12.7 µM], Sfp inh -12.9%, HP1b binding inh -8.5%, JMJD2A Tudor inh inconclusive and 12-LOX inh 0.0%.
Screening O=C(NCc1ccc(OC(F)(F)F)cc1)c1n[nH]c(=O)c2ccccc12 returned 12-LOX inh 7.3%.
Screening O=C(CN1C(=O)/C(=C/c2ccco2)SC1=S)Nc1ccc(C(=O)O)c(O)c1 returned BAZ2B block 28.2µM*, Sfp inh 50.1µM*, HP1b binding inh 29.9%, JMJD2A Tudor inh -10.9% and 12-LOX inh 28.2µM*.
O=C(NCCCn1ccnc1)c1ccc2nccnc2c1 was read as BAZ2B block 50.1µM*, Sfp inh 6.0%, HP1b binding inh 19.8%, JMJD2A Tudor inh -10.9% and 12-LOX inh 51.3%.
CN1CCN(CCCNC(=O)CN2CC3CC(C2)[C@H]2CCCC(=O)N2C3)CC1 (stereo partly specified) was read as 12-LOX inh 41.2%.
COc1ccc(-c2csc(NC(=O)c3cc(C)oc3C)n2)cc1OC was read as BAZ2B block 35.5µM*, G9a inh 50.1µM*, Sfp inh -20.1%, HP1b binding inh -20.9%, JMJD2A Tudor inh inconclusive and 12-LOX inh 18.2%.
COc1ccc(Cl)cc1NC1=C(C(=O)N2CCOCC2)S(=O)(=O)c2ccccc21 was read as 12-LOX inh -1.2%.
COc1ccc(N2CCN(CC(=O)c3ccc(O)c(C)c3O)CC2)cc1 was read as BAZ2B block inconclusive, G9a inh 39.8µM*, Sfp inh 3.9%, HP1b binding inh -6.5%[57 µM], JMJD2A Tudor inh inconclusive and 12-LOX inh -11.8%.
Screening COC(=O)c1cn([C@H]2CO[C@H]3[C@@H]2OC[C@@H]3NC(=O)COc2ccccc2)nn1 returned 12-LOX inh 30.7%[176 µM].
`COc1ccc(N2CCN(C(=O)CCNC(=O)c3ccc(C(C)(C)C)cc3)CC2)cc1` gave BAZ2B block inconclusive, G9a inh 44.7µM*, Sfp inh 12.5%, HP1b binding inh -15.6%, JMJD2A Tudor inh inconclusive and 12-LOX inh -15.7%.
For CCOC(=O)c1cccc(NC(=O)CN2CCN(c3ccc(OC)cc3)CC2)c1 the results were BAZ2B block inconclusive, G9a inh 56.2µM*, Sfp inh -3.1%, HP1b binding inh -24.4%, JMJD2A Tudor inh inconclusive and 12-LOX inh -54.4%.
COCCNC(=O)c1cnc2c(c1)N(Cc1ccccc1C(F)(F)F)CCC2 was read as 12-LOX inh 10.8%[176 µM].
For CCN1C(=O)C(Cc2cc(OC)c(OC)cc2OC)c2ccccc21 (stereo unspecified) the results were 12-LOX inh -16.6%.
For CC(=O)c1ccc(NC(=O)CN(Cc2ccc3c(c2)OCO3)C2CCCC2)cc1 the results were 12-LOX inh 32.7%.
